Rin1-Abl PPI inh: inhibitors of Rin1-Abl protein binding, primary screen, biochemical, TR-FRET; 360,000 compounds, 0.4% hits; inhibition, % at 7.35 µM; in the data active means inhibition above about 5%, passing the limit was not always enough
Hck-Nef inh: inhibitors of Nef-activated human Hck kinase, primary screen, biochemical, Z-Lyte FRET, 384-well, Hck-YEEI; Tyrosine-protein kinase HCK (Homo sapiens), P08631; Recombinant Hck-YEEI plus Nef, Z-Lyte FRET kinase assay; inhibition, % at 20 µM; 220,000 compounds, 0.68% hits;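 active means Hck-Nef kinase inhibition above about 50%, limit read from the data; inactive means inhibition below that limit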
LYPLA1 inh: LYPLA1 inhibitors, primary screen, counter-screen for PME1 inhibitor project, biochemical, fluorescence polarization, FP-Rh probe ABPP | Acyl-protein thioesterase 1 (Homo sapiens), O75608 | recombinant LYPLA1 | inhibition, % at 5.9 µM | 320,000 compounds, 0.16% hits;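 active means inhibition above the mean of all tested compounds plus 3 SD, set per campaign, cut at about 14% in these data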;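 further: inhibitors block serine hydrolase probe labeling of LYPLA1 so polarization falls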
PREPL inh: PREPL enzyme inhibitors, primary screen, biochemical, fluorescence polarization. inhibition, % at 5.96 µM. Prolyl endopeptidase-like (Homo sapiens), Q4J6C6. 320,000 compounds, 0.68% hits. recombinant PREPL, fluorescence polarization activity-based probe
Target sequence (Q4J6C6 whole entry, looked up): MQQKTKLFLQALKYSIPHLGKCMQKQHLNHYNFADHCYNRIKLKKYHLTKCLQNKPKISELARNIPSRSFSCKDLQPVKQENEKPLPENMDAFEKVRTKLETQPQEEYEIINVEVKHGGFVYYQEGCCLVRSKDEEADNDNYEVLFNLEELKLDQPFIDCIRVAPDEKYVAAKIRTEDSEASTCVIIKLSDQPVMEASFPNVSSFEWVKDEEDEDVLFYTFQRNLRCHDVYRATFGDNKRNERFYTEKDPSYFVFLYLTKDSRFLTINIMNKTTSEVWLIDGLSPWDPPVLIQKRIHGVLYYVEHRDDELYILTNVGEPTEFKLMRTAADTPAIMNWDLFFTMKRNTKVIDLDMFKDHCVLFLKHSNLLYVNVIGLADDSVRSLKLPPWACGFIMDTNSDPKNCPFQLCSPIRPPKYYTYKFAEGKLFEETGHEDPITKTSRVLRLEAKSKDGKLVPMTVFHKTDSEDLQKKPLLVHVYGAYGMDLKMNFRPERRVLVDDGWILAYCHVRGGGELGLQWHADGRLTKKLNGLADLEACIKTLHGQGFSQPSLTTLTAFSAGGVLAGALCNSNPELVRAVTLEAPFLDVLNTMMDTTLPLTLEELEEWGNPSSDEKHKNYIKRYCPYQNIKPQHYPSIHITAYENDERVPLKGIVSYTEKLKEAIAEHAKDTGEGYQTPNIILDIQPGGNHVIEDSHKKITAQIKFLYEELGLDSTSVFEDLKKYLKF
LYPLA2 counter: LYPLA2 inhibitors, primary screen, counter-screen for PME1 inhibitor project, biochemical, fluorescence polarization, FP-Rh probe ABPP | Acyl-protein thioesterase 2 (Homo sapiens), O95372 | AID 2177, 2009 | 320,000 compounds, 0.38% hits | inhibition, % at 5.9 µM | recombinant LYPLA2;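 active means inhibition above the screen-wide mean plus 3 SD, limit set per campaign, cut at about 26% in these data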
p97 ATPase inh: inhibitors of human p97 ATPase, primary screen, biochemical | Transitional endoplasmic reticulum ATPase (Homo sapiens), P55072 | inhibition, % at 8 µM | recombinant p97 ATPase, Kinase-Glo ATP luminescence, 3 h | AID 1481, 2009 | 220,000 compounds, 0.42% hits; in the data active means inhibition above about 15%
PREPL inh cf: human PREPL enzyme inhibitors, confirmation, biochemical, fluorescence polarization; recombinant PREPL, fluorescence polarization activity probe; inhibition, % at 5.96 µM; shares compounds with PREPL inh; AID 2803, 2010; 2,000 compounds, 67% hits
Large screens that a line does not name were inactive (follow-up assays come after a bar, where shown). Hits are enriched below; roughly 1.7% of the tested compounds scored in any of these assays. Unless noted, no stated cut-off is given here; in the data, active means inhibition above about 43%; inactive means the rest.

CCN(CC)S(=O)(=O)c1ccc(C)c(NC(=O)COC(=O)CN2C(=O)NC(C)(C)C2=O)c1	none (no result: Hck-Nef inh, p97 ATPase inh)
CCCCN(C(=O)c1c(C)noc1C)c1c(N)n(CCC)c(=O)[nH]c1=O	none (no result: Hck-Nef inh, p97 ATPase inh)
Cc1cc(N/N=C/c2c[nH]c3ccccc23)c2ccccc2n1	none
COCCCn1c(SCCc2ccccc2)nc2cc(OC)c(OC)cc2c1=N	PREPL inh 46 | PREPL inh cf inactive
CCc1noc(C)c1C(=O)Nc1nc(-c2ccccc2)c(C(C)=O)s1	PREPL inh 80.3 (no result: Hck-Nef inh, p97 ATPase inh) | PREPL inh cf inactive
CCN(CC)CCN1c2ccccc2Sc2ccc3ccccc3c21	PREPL inh 46 | PREPL inh cf inactive
CCCCNc1c(-c2ccc(SC(C)CC)cc2)nc2cnccn12 (stereo not given)	PREPL inh 59.5 (no result: Hck-Nef inh, LYPLA1 inh, LYPLA2 counter, p97 ATPase inh) | PREPL inh cf 55.3
CNC(=S)N1N=C(c2ccc(OC)cc2)CC1c1ccc(N(C)C)cc1 (stereo not given)	PREPL inh 56 | PREPL inh cf 60
COc1ccc(/C=N/NC(=O)c2ccc(C)cc2)cc1CN1CCN(c2ccc(F)cc2)CC1	none
CC1CCCC(NC(=O)CN2CCN(S(=O)(=O)c3ccc(Br)s3)CC2)C1C (stereo not given)	none (no result: Hck-Nef inh, LYPLA1 inh, PREPL inh, LYPLA2 counter, p97 ATPase inh)
CCN(C(=O)COc1cc(OC)ccc1C(C)=O)C1CCS(=O)(=O)C1 (stereo not given)	none (no result: Hck-Nef inh, p97 ATPase inh)
COc1ccc(/C=C/c2cc[n+](C(=O)Cc3ccccc3)cc2)cc1	PREPL inh 45 | PREPL inh cf inactive
CCOc1cccc(CNc2ccc(O)cc2)c1OCc1ccc(Cl)cc1	none
Cc1ccc(Nc2nc(-c3sc(C)nc3C)cs2)cc1	PREPL inh 46.4 (no result: Hck-Nef inh, p97 ATPase inh) | PREPL inh cf inactive
COC(=O)C1=C(NC(=O)COc2ccc3ccccc3c2)CCS1	PREPL inh 58.0 | PREPL inh cf inactive
Nc1c(S(=O)(=O)c2ccccc2)c2nc3ccccc3nc2n1CCN1CCOCC1	none
COc1cc(/C=C2/C(=N)N3C(=NC2=O)SN=C3S(=O)(=O)C(C)C)ccc1OC(=O)c1ccco1	none (no result: Hck-Nef inh, p97 ATPase inh)
CCN(CC)c1ccc(CNc2ccc3c(c2)ncn3C(C)(C)C)cc1	PREPL inh 48 (no result: Hck-Nef inh, p97 ATPase inh) | PREPL inh cf inactive
O=C(NNC(=O)c1cc(Cl)ccc1O)c1ccc(NS(=O)(=O)c2cccs2)cc1	none (no result: Hck-Nef inh, p97 ATPase inh)
CCOc1ccc(-c2nnc(N)s2)cc1	none
Nc1c(Cl)ncnc1NCc1ccccc1	none (no result: Hck-Nef inh, p97 ATPase inh)
CNC(=S)N1N=C(c2ccc(Br)cc2)CC1c1ccc(N(C)C)cc1 (stereo not given)	PREPL inh 48 | PREPL inh cf 50
CC(C)n1cnc2c(N(C)c3ccccc3)nc(N(CCN(C)C)Cc3ccccc3)nc21	PREPL inh 52 (no result: p97 ATPase inh) | PREPL inh cf 48
COc1ccccc1-n1cc(C(=O)NCC(=O)NCc2ccc(F)cc2)c2ccccc2c1=O	none
CCN(CC(=O)NCc1cccs1)C(=O)c1ccc(-c2cccc(C(F)(F)F)c2)o1	none (no result: Hck-Nef inh, p97 ATPase inh)
Cc1c(CCOC(=O)C23CC4CC(CC(C)(C4)C2)C3)sc[n+]1CC(=O)c1ccccc1	PREPL inh 48 | PREPL inh cf 44
Cc1nc(-c2ccc(O)c(O)c2)cs1	PREPL inh 46 | PREPL inh cf inactive
Cc1cc(C)c2c(N)c(C(=O)N/N=C/c3ccccc3)sc2n1	none
CCC(C)(C)C1CCC(NC(=O)N2CCN(c3ccccc3O)CC2)CC1 (stereo not given)	none (no result: Hck-Nef inh, p97 ATPase inh)
COc1cccc(OCC(O)CNC2CCCC2)c1 (stereo not given)	none (no result: Hck-Nef inh, p97 ATPase inh)
COc1ccc(Nc2nc(-c3sc(N)nc3C)cs2)cc1	PREPL inh 49.9 | PREPL inh cf inactive
O=C(NC1CCCCC1)C(c1ccccc1)N(Cc1ccc2c(c1)OCO2)C(=O)c1cnsn1 (stereo not given)	PREPL inh 45.7 | PREPL inh cf inactive
Clc1ccc(NNc2ccnc3cc(Cl)ccc23)cc1	none
CCOC(=O)N1CCN(C(=O)c2ccc3c(c2)N(Cc2cc(C)ccc2C)C(=O)c2ccccc2S3=O)CC1 (stereo not given)	none (no result: Hck-Nef inh, p97 ATPase inh)
Cc1c(CN2CCN(CC(C)C)C(CCO)C2)[nH]c2ccc(Cl)cc12 (stereo not given)	PREPL inh 46 (no result: Hck-Nef inh, p97 ATPase inh) | PREPL inh cf 44
COc1ccc(N(C(=O)c2ccco2)C(C(=O)NC2CCCC2)c2ccc(OC)c(OC)c2)cc1 (stereo not given)	none (no result: Hck-Nef inh, p97 ATPase inh)
O=C(CCCN1C(=O)/C(=C\c2cccs2)SC1=S)Nc1cccc(C(=O)O)c1	none
Cc1cccnc1NC(=O)CCc1c[nH]c2ccccc12	PREPL inh 46.1 (no result: Hck-Nef inh, p97 ATPase inh) | PREPL inh cf inactive
COc1ccc(N2CCN(C(=O)c3cn(C4CCCC4)c(=O)c4c3c3ccccc3n4C)CC2)cc1	PREPL inh 62.5 | PREPL inh cf 61.2
Cc1cccc(OCC(=O)Nc2ccc(N3CCN(C(=O)c4ccco4)CC3)cc2)c1	PREPL inh 55 | PREPL inh cf 50
Nc1ccc(O)c(-c2nc3ccccc3s2)c1	none
COc1ccc(CCNc2nc(-c3sc(N)nc3C)cs2)cc1OC	PREPL inh 43.1 | PREPL inh cf inactive
CCc1c(C)nc2cc(-c3ccc(OC)c(OC)c3)nn2c1N1CCC(C)CC1	none
Oc1sc(C=Nc2ccc(F)cc2)c2ccccc12	PREPL inh 51 | PREPL inh cf 51
O=C1CC(c2ccc(O)cc2)Oc2cc(O)cc(O)c21 (stereo not given)	none
CCc1ccc(CNc2ccc3c(c2)ncn3CC)cc1	none (no result: Hck-Nef inh, p97 ATPase inh)
CC(C)(C)n1cnc2cc(NCc3ccccc3O)ccc21	none (no result: Hck-Nef inh, p97 ATPase inh)
CC(C)(C)c1ccc(Cn2c(=N)n(CC(O)c3ccco3)c3ccccc32)cc1 (stereo not given)	none
Cc1cc(C)c2nc(NC(=O)C3CSC4(C)CCC(=O)N34)sc2c1 (stereo not given)	none (no result: Hck-Nef inh, p97 ATPase inh)
O=C(Cc1ccc(Cl)cc1)Nc1ccc(N2CCN(C(=O)c3ccco3)CC2)cc1	PREPL inh 47 | PREPL inh cf 53
Cc1cc(C)c2c(N)c(-c3nc4ccccc4[nH]3)sc2n1	PREPL inh 78 | PREPL inh cf inactive
Cc1cnc(C(=O)OCC(=O)Nc2ccccc2-c2ccccc2)cn1	none (no result: Hck-Nef inh, p97 ATPase inh)
CCCCCCCCCCCCCCCC[N+](C)(C)CCN(Cc1ccc(OC)cc1)c1ncccn1	PREPL inh 60 (no result: Hck-Nef inh, p97 ATPase inh) | PREPL inh cf 63

Compound activity as filed in PubChem.
